High-throughput results (PubChem)
A selection: hits, their analogues and other compounds. The true share with any hit is near 9.2%.
NPC1 promoter act = activates the NPC1 promoter. AID 485313. Huh7 NPC1 promoter luciferase reporter, 24 h. Potency, µM (top dose mostly 9.22 µM), for the others: at the highest dose activation, hits mostly activators. hit rate 2.4% among 320,000; further: % of control where 0% means no effect; nearly all actives have a fitted effect of over 60% in size
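Compounds in DMSO were transferred onto Huh7 NPC1-luciferase reporter cells pre-incubated 2 h; after 24 h at 37 °C, Amplite reagent was dispensed and luminescence recorded 10 min later.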
FLuc modulator = inhibits or activates purified firefly luciferase, miR-21 counter-screen; P08659; purified FLuc, Km substrates, luminescence inhibition; Potency, µM (doses to about 57.5 µM), for the others: at the highest dose activity change, negative = inhibition, most hits filed as inhibitors; hit rate 6.9% among 360,000; AID 588342;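 further: plate controls were vehicle for no effect and reference inhibitor for full effect; nearly all actives have a fitted effect of over 55% in size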
Target sequence (P08659 whole entry, looked up): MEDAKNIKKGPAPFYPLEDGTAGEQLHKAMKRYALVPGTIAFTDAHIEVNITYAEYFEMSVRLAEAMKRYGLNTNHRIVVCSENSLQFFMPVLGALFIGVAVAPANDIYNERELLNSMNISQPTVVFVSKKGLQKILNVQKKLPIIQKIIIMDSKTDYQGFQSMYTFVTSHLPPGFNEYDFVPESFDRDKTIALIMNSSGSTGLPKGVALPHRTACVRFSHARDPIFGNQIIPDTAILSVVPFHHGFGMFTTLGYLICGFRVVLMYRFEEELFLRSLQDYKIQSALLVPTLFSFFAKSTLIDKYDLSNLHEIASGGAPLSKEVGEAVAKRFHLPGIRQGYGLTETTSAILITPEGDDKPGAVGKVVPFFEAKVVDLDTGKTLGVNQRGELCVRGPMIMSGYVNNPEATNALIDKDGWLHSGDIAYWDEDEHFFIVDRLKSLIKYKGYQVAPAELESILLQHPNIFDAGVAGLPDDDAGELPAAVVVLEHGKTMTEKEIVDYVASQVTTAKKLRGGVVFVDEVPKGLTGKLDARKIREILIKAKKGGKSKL
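Biochemical qHTS of compounds, final roughly 60 µM downward over six points, against 10 nM purified firefly luciferase using Km concentrations of substrates (10 uM D-luciferin, 10 uM ATP) in Tris acetate pH 7.5 buffer; luminescence output.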
SMN2 splice enh = enhancers of SMN2 splice variant expression | HEK293 SMN2-luciferase splicing reporter, luminescence, 30-36 h | Potency, µM (highest dose often 46.1 µM), for the others: at the top dose activity change, positive = activation, actives largely listed as activators | hit rate 2.8% among 210,000; further: % of control where 0% means no effect; nearly all actives have a fitted effect of over 55% in size
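HEK293 cells carry an SMN2 […]–luciferase reporter in which exon 7 inclusion puts luciferase in frame. Cells were plated 10-12 h before compound addition, then incubated 30-36 h at 37C. ONE-Glo luminescence was read; sodium butyrate at 4.5 mM final served as control.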
ELG1 genotox = genotoxicity induction in ELG1-luciferase HEK293T cells. HEK293T ELG1-luciferase reporter, luminescence, 16 h. Potency, µM (series often up to 46 µM), without a hit: at the top dose activity change, positive = activation, hits mostly activators. hit rate 1.3% among 330,000. AID 504466; further: % of control where 0% means no effect; nearly all actives have a fitted effect of over 60% in size
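Luminescence read-out: rising ELG1-luciferase signal, reflecting elevated ELG1 protein under genetic stress, flags genotoxic compounds. Cells were treated for 16 hr at 37 °C before ONE-Glo detection.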
ELG1 repair inh = ELG1-dependent DNA repair inhibition; HEK293T ELG1-luciferase reporter, luminescence, 16 h; DNA damage induced by 5-fluorouridine; Potency, µM (titrated, usually from 46.1 µM), inactives show at the highest dose activity change, negative = inhibition, actives largely listed as inhibitors; hit rate 2.3% among 330,000; AID 504467; further: on the % scale 0 is the no-effect control and ±100 the full control effect; nearly all actives have a fitted effect of over 55% in size
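Overnight (16 hr) co-exposure of 2,000 cells/well to 5-fluorouridine and compound at 37 °C preceded detection. Luciferase was quantified via ONE-Glo luminescence; loss of signal denotes inhibition.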
Rab9 prom act = Rab9 promoter activation; Potency, µM (top dose mostly 9.22 µM), for the others: at the highest dose activation, negative = inhibition, actives largely listed as activators; hit rate 2.8% among 320,000; AID 485297; Huh7 Rab9 promoter-luciferase reporter, luminescence, 24 h; further: % of control where 0% means no effect; nearly all actives have a fitted effect of over 60% in size
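Measured in stably transfected Huh7 cells bearing a Rab9 promoter–luciferase construct: 24 h compound treatment at 37 °C, followed by luminescence detection.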
Active calls of the source: *; ? = inconclusive; nt = no result shown; [ ] = dose if it differs, or a comment. The call rests on the fitted dose curve; in most records, active means well fitted curve in the direction sought with a large enough effect; inconclusive means small, poorly fitted or top-dose-only effect, or another doubt; inactive means no such curve, though single readings can be large; an effect the other way counts as inactive or inconclusive. Potency means the concentration at half of the fitted maximal effect.

SMILES	NPC1 promoter act	FLuc modulator	SMN2 splice enh	ELG1 genotox	ELG1 repair inh	Rab9 prom act
CN(/N=C/c1ccncc1)c1cnc2ccccc2n1	?	4.8µM*	11µM*	2%	?	4µM*
CCOc1ccc2nc(SCC(=O)Nc3cccc(S(=O)(=O)NC4=NCCCCC4)c3)[nH]c2c1	0%	21µM*	4%	-5%	?	-6%
COc1cccc(/C=N/NC(=O)CNC(=O)c2ccncc2)c1O	-3%	-10%	nt	?	-15%	-6%
Cc1cccc(N2CCN(C(=O)CCNS(=O)(=O)c3ccc4c(c3)CCC(=O)N4)CC2)c1C	-2%	3%	-83%	-15%	11µM*	-13%
COC(=O)c1ccccc1NC(=O)CSc1nnc(-c2ccc(C)cc2)o1	?	?	-51%	?	?	?
CCC(C)c1ccc(OCc2ccc(C(=O)O)o2)cc1 (stereo not given)	?	3µM*	nt	0.41µM*	?	?
CCOC(=O)c1cn2nc(N3CCCCC3)ccc2n1	0.32µM*	0.95µM*	nt	0.58µM*	?	0.13µM*
Cc1cc(Cl)ccc1NC(=O)c1ccc2c(c1)OCO2	2.2µM*	12µM*	nt	?	?	3.5µM*
S=C(NC1CCCCC1)c1ccc2c(c1)OCO2	24%	8.5µM*	19%	12%	?	25%
O=C(N/N=C/c1cc2c3c(c1O)CCCN3CCC2)c1ccccc1O	-9%	24µM*	-102%	-12%	?	-26%
COc1ccc(C(=O)N=c2sc3c(C)ccc(OC)c3n2C)cc1OC	1.6µM*	2.7µM*	nt	-3%	?	1.8µM*
Cc1cc(/C=C2\SC(N)=NC2=O)c(C)n1-c1ccccc1	1.4µM*	0.38µM*	13µM*	7.3µM*	?	2.8µM*
COC(=O)CN1C(=O)S/C(=C/c2ccc(N3CCCCC3)o2)C1=O	24%	19µM*	-12%	15%	?	?
Cc1cccc(C)c1NC(=O)CCCn1c(=O)c2cccn2c2ccccc21	nt	5.4µM*	nt	nt	nt	nt
COc1cc(-c2cc(-c3ccc(O)cc3)nc(N)c2C#N)ccc1O	-4%	1%	nt	-12%	?	-8%
CC1(C)Cc2nc3sc4c(NCCO)ncnc4c3cc2CS1	21%	19µM*	nt	1%	-1%	?
CC(=O)c1ccc(N2CCN(C(=O)c3cc(-c4ccc5c(c4)OCO5)nc4ccccc34)CC2)cc1	6%	7.6µM*	?	-11%	?	11%
COc1ccc(C(=O)CCC(=O)Nc2cccc(C(C)=O)c2)cc1	nt	5%	nt	nt	nt	nt
COc1ccc(C2CC2/C(C)=N/OC(=O)C2CC2)cc1 (stereo not given)	0%	-7%	16%	-3%	3%	14%
O=S(=O)(Nc1ccon1)c1ccc(Br)cc1	0%	-2%	nt	0%	-6%	2%
COc1ccc(C(=O)Cn2c(N3CCOCC3)nc3c2c(=O)n(C)c(=O)n3C)cc1	-1%	0%	-2%	0%	3%	0%
Cc1ccc(NC(=O)Cc2c[nH]c3ccccc23)cc1S(=O)(=O)N1CCCCCC1	-2%	-5%	-10%[1.84 µM]	-5%	21µM*	0%
Cc1ccc(/C=c2\sc3n(c2=O)CN(c2ccc(Br)cc2)CN=3)o1	9%	?	-31%	-1%	5%	0%
O=C(Cn1nnc(-c2cccs2)n1)OC1CCCCC1	-2%	13µM*	-2%	0%	-3%	2%
Cc1nc2cccnc2n1-c1cccc(C(=O)NCCc2ccc(S(N)(=O)=O)cc2)c1	nt	-3%	nt	nt	nt	nt
SMILES	NPC1 promoter act	FLuc modulator	SMN2 splice enh	ELG1 genotox	ELG1 repair inh	Rab9 prom act
COc1cc(NC(=O)c2cc3sccc3n2C)cc(OC)c1	-1%	8.5µM*	13µM*	5.8µM*	?	12%
COC(=O)C(Cc1c[nH]c2ccccc12)NC(=O)c1cncc(Br)c1 (stereo not given)	6%	-3%	nt	-13%	-2%	-2%
COc1cc2ncc(C(=O)c3ccc(C)cc3)c(N3CCCCC3)c2cc1OC	nt	?	-55%	nt	nt	nt
CCCCNC(=O)Cn1c(=O)cc(C)c2c(C)nn(-c3cccc(Cl)c3C)c21	nt	-6%	nt	nt	nt	nt
CCc1ccc(NC(=O)c2sc3nc(C)c(Cl)c(C)c3c2NC(=O)c2ccccc2OC)cc1	nt	-6%	13%	nt	nt	nt
Cc1ccc(NC(=O)CN2C(=O)COc3ccc(S(=O)(=O)NC4CCCC4)cc32)cc1N(C)C	nt	1%	nt	nt	nt	nt
CCc1cccc(NC(=O)c2nnn(Cc3ccc(SC)cc3)c2N)c1	nt	-4%	-2%	nt	nt	nt
Cc1noc(C)c1NC(=O)N(C)C[C@@H]1Oc2c(NC(=O)c3ccncc3)cccc2C(=O)N([C@H](C)CO)C[C@@H]1C	nt	nt	nt	-1%	?	nt
O=C(Nc1cccc(NC(=O)c2cccs2)c1)c1ccc(F)cc1	0%	21µM*	nt	-5%	-5%	-4%[1.84 µM]
COc1ccc(C2CC(c3ccccc3)=NN2c2ccc(S(N)(=O)=O)cc2)cc1OC (stereo not given)	-5%	-1%	-1%	1%	-20%	-3%
CC(=O)Nc1sc(-c2ccccc2)nc1-c1ccccc1	0%	-25%	-28%	15%	?	-2%
COc1ccc(Nc2nc3c(S(=O)(=O)c4ccc(Br)cc4)nnn3c3ccsc23)c(OC)c1	nt	1%	nt	nt	nt	nt
COc1ccc2nc(NC(=O)C3CC(=O)N(c4ccccc4)C3)sc2c1 (stereo not given)	-3%	-7%	nt	-18%	?	17%
Cc1noc(-c2ccc(N3CCC(C)CC3)c([N+](=O)[O-])c2)n1	nt	8.5µM*	nt	nt	nt	nt
CSCCC(=O)N1CC[C@@H](N2CCN(c3ccccc3F)CC2)[C@H](O)C1	11%	-2%	nt	0%	-4%	6%
O=C(Nc1ncccc1O)c1cc2ccccc2o1	3.2µM*	3.4µM*	nt	?	?	0.63µM*
